Compounds without any hit were thinned out: in the full panel of roughly 83,000, 20% have a hit.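 For each line, cells grew in 96-well plates with the test compound present at a single concentration for 48 hours.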 Unmarked numbers belong to inactive results. Calls of active or inactive are those of the source. How the source made its calls: active means growth percent below 10; inactive means the rest.
How the values were obtained:
Test in all cases: NCI-60 one-dose screen, 48 h (100 = growth as untreated, 0 = no growth, -100 = all killed)
Conditions in all cases: 10 µM unless noted
NCI-H23 lung = system: NCI-H23 lung
NCI-H226 lung = system: NCI-H226 lung
NCI-H322M lung = system: NCI-H322M lung
HOP-62 NSCLC = system: HOP-62 NSCLC
NCI-H460 lung = system: NCI-H460 lung
HOP-92 NSCLC = system: HOP-92 NSCLC
NCI-H522 lung = system: NCI-H522 lung
A549/ATCC NSCLC = system: A549/ATCC NSCLC
786-0 renal = system: 786-0 renal
COLO 205 colon = system: COLO 205 colon
DU-145 prostate = system: DU-145 prostate
K-562 leukemia = system: K-562 leukemia
MALME-3M melanoma = system: MALME-3M melanoma
MDA-MB-231 breast = system: MDA-MB-231 breast
RXF 393 renal = system: RXF 393 renal
SF-268 CNS = system: SF-268 CNS
SF-295 CNS = system: SF-295 CNS
SF-539 CNS = system: SF-539 CNS
UACC-257 melanoma = system: UACC-257 melanoma
M14 melanoma = system: M14 melanoma

| SMILES | growth (NCI-H23 lung) | growth (NCI-H226 lung) | growth (NCI-H322M lung) | growth (HOP-62 NSCLC) | growth (NCI-H460 lung) | growth (HOP-92 NSCLC) | growth (NCI-H522 lung) | growth (A549/ATCC NSCLC) | growth (786-0 renal) | growth (COLO 205 colon) | growth (DU-145 prostate) | growth (K-562 leukemia) | growth (MALME-3M melanoma) | growth (MDA-MB-231 breast) | growth (RXF 393 renal) | growth (SF-268 CNS) | growth (SF-295 CNS) | growth (SF-539 CNS) | growth (UACC-257 melanoma) | growth (M14 melanoma) |
| --- | --- | --- | --- | --- | --- | --- | --- | --- | --- | --- | --- | --- | --- | --- | --- | --- | --- | --- | --- | --- |
| O=C(O)c1ccc2c(c1Sc1ccccc1)C(=O)c1ccccc1C2=O | 91.1% | 92.6% | 82.2% | 91.8% | 100% | 76.7% | 120% | 96.8% | 106% | 112% | 107% | 112% | 83.4% | 90.1% | 98.6% | 101% | 91.3% | 84.5% | 96.3% | 107% |
| CN1/C(=C\C=C\C2=[N+](C)c3ccccc3C2(C)C)C(C)(C)c2ccccc21 | -6.67% (active) | 5.56% (active) | 8.56% (active) | 3.55% (active) | 0.247% (active) | -18.1% (active) | -41.7% (active) | 6.73% (active) | 2.93% (active) | -88.5% (active) | 25.2% | 6.42% (active) | -9.73% (active) | 6.24% (active) | -12.4% (active) | 26.4% | -11.3% (active) | 5.93% (active) | -40% (active) | -42.6% (active) |
| O=C(CN1CCN(c2cc3c(cc2F)c(=O)c(C(=O)O)cn3C2CC2)CC1)Nc1cc(=O)[nH]c(=O)[nH]1 | 96.4% | 101% | 95.3% | 102% | 105% | 88.7% | 92.8% | 103% | 95.9% | 110% | 112% | 103% | 95.3% | 102% | 94.4% | 100% | 86.8% | 96.6% | 103% | 89.2% |
| COc1cccc(-c2nc3sccn3c2-c2ccnc(NCCCNS(=O)(=O)c3ccc(Cl)cc3)c2)c1 | 54.4% | 42% | 74.4% | 88.7% | 49.9% | 72% | 55.5% | 40.8% | 58.4% | 44.9% | 51.3% | 29.4% | 74.1% | 59.5% | 65.3% | 44.2% | 42.7% | 66.7% | 59.4% | 41.1% |
| COc1ccc(C(=O)COc2ccc(/C=C3\Oc4ccc(Cl)cc4C3=O)cc2)cc1 | 67.6% | 92% | 96.6% | 100% | 111% | 48.9% | 80.5% | 95.1% | 106% | 96% | 107% | 16.7% | 115% | 86.8% | 101% | 108% | 92.7% | 86.3% | 89.9% | 104% |
| COc1ccc(Cl)cc1Nc1nc(C(F)(F)F)ccc1C(=O)N/N=C/c1cccnc1 | 41.5% | 51.9% | 59% | 54% | 33.6% | 56.8% | 29.3% | 58.7% | 18.7% | 44.5% | 53.7% | 36.1% | 42.6% | 49.3% | 60.9% | 48.9% | 81.6% | 45.9% | 72.7% | 52.9% |
| Clc1nc(Cl)c2c3c(sc2n1)CCCC3 | 32.5% | 3.63% (active) | 90.2% | 91.4% | 109% | 103% | 7.65% (active) | 120% | 96.1% | 5.1% (active) | -55.3% (active) | -33.2% (active) | 45% | 62.4% | -19.4% (active) | 26.1% | 104% | 105% | 81.2% | 21.1% |
| CCCCN(CCCC)Cc1c(C)[nH]c2cc(OC)ccc2c1=O | 107% | 103% | 113% | 88.9% | 103% | 65.3% | 94.6% | 95.4% | 105% | 101% | 106% | 98% | 98% | 104% | 108% | 95.5% | 98.3% | 110% | 94.5% | 102% |
| O=C1/C(=C/c2ccccc2)CN(CCC(=O)N2C/C(=C\c3ccccc3)C(=O)/C(=C/c3ccccc3)C2)C/C1=C\c1ccccc1 | 85.4% | 84.7% | 90.4% | 118% | 84.7% | 63.1% | 53.9% | 88.2% | 73% | 82.4% | 87.6% | 11.6% | 101% | 75.2% | 57.4% | 66.6% | 90.7% | 90.9% | 93.8% | 52.4% |
| Nc1cccc(-c2nc3sccn3c2-c2ccnc(NCCCNS(=O)(=O)c3ccc(C(F)(F)F)cc3)n2)c1 | 4.88% (active) | 2.96% (active) | 19.4% | 19.5% | 2.98% (active) | 71.4% | 8.73% (active) | 12.8% | 23.6% | 6.24% (active) | 13.5% | 8.49% (active) | -2.19% (active) | 21% | 19.7% | 14.6% | -11.3% (active) | 16.5% | 18.8% | 9.8% (active) |
| O=C(Nc1nc(-c2ccccc2)cc(-c2ccc(Cl)cc2)n1)c1ccncc1 | 90.2% | 93.3% | 95.6% | 97.6% | 98.7% | 89.5% | 86.8% | 90.5% | 92.8% | 103% | 103% | 93.5% | 99.3% | 94.8% | 85.7% | 94.5% | 100% | 102% | 104% | 104% |
| COc1cc(-c2nc3ccccc3s2)ccc1NC(=O)COc1ccc(Cl)cc1 | 38.3% | 60% | 71% | 29.1% | 13.4% | 8.1% (active) | 38.6% | 49.2% | 16.8% | 52.8% | 82.1% | 74.9% | 48.3% | 45.9% | 66.3% | 29.4% | 29% | 26.7% | 85.3% | 60% |
| COc1ccc(OCC(=O)Nc2ccc(-c3nc4ccccc4s3)cc2C)cc1 | 69.3% | 51% | 94.7% | 89.5% | 95.5% | 68.4% | 61.6% | 86.2% | 88.8% | 120% | 110% | 59.5% | 100% | 85.7% | 115% | 94.3% | 99.8% | 89.6% | 109% | 89.9% |
| CC(C)C1=C[C@@]23CC[C@@H]4[C@](C)(CCC[C@@]4(C)C(=O)OCC#CCN4CCCC4)[C@H]2C[C@@H]1[C@H]1C(=O)OC(=O)[C@H]13 | 94.9% | 96.1% | 88.5% | 91.9% | 103% | 94.1% | 78.7% | 98.4% | 103% | 111% | 89.2% | 68.5% | 89.6% | 98.3% | 110% | 93.1% | 97.3% | 92.1% | 96.5% | 96.6% |
| O=[N+]([O-])c1cccc(-c2nc3sccn3c2-c2ccnc(NCCCNS(=O)(=O)c3ccc(F)cc3)n2)c1 | -7.3% (active) | -3.92% (active) | 26.8% | 12.5% | 10.5% | 46.2% | 0.116% (active) | 9.67% (active) | 44.2% | 4.52% (active) | 10.6% | 7.51% (active) | -9.59% (active) | 44.9% | 53.4% | 9.32% (active) | 5.57% (active) | 26.5% | 0.0199% (active) | 0.021% (active) |
| Nc1cc2ccncc2c2ccccc12 | 67.7% | 44% | 61.7% | 79.6% | 58.2% | 73.9% | 98.4% | 89.4% | 78.1% | 61.6% | 75.4% | 112% | 97.6% | 64.1% | 81.5% | 75.6% | 69.3% | 79.1% | 103% | 94.7% |
